# CIT2 TOR yeast: alters CIT2-GFP fluorescence in TOR pathway yeast screen; S. cerevisiae CIT2-GFP strain, flow cytometry, 3 h; 100 means same as DMSO wells; GFP response vs DMSO, % at 10 µM; actives 0.065% (n = 320,000);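 active = GFP response relative to DMSO above a set limit, near the screen mean plus 3 SD, cut at about 150% in these data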;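 note: ratio of well median GFP fluorescence to mean of DMSO wells on the plate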
# RPL19A-GFP yeast: yeast TOR pathway RPL19A-GFP modulation; S. cerevisiae RPL19A-GFP strain, flow cytometry, 3 h; active compounds read low; actives 0.3% (n = 330,000); percent response vs DMSO, % at 10 µM; AID 2025;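 active = percent response vs DMSO below 50%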;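 note: median channel GFP fluorescence of the barcoded RPL19A-GFP strain; ratio of sample median GFP to plate DMSO average so 100% = DMSO; lower means less RPL19A-GFP as with rapamycin TOR inhibition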
# LAP4 TOR yeast: alters LAP4-GFP fluorescence in TOR pathway yeast screen | GFP response vs DMSO, % at 10 µM | actives 0.34% (n = 320,000) | S. cerevisiae LAP4-GFP multiplex, flow cytometry GFP, 3 h; median GFP as percent of DMSO wells;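 active = GFP response vs DMSO above a set limit, about the screen mean plus 3 SD, cut at about 150% in these data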
# AGP1-GFP MLPCN: yeast TOR pathway AGP1-GFP modulation; AID 2066; actives 0.02% (n = 320,000); S. cerevisiae AGP1-GFP multiplex flow cytometry, 3 h; GFP as percent of DMSO wells; GFP response vs DMSO, % at 10 µM;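 active = GFP response relative to DMSO above a set limit, near screen average plus 3 SD, cut at about 150% in these data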;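 note: median GFP channel fluorescence of the gated AGP1 strain per well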
# MEP2-GFP yeast: modulators of TOR pathway MEP2-GFP in S. cerevisiae. S. cerevisiae MEP2-GFP strain, flow cytometry GFP, 3 h; 100% = DMSO control level. GFP response vs DMSO, % at 10 µM. actives 0.51% (n = 330,000). AID 2016;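 active = GFP response versus DMSO above a set limit, roughly screen mean plus 3 SD, cut at about 180% in these data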;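 note: median GFP fluorescence of the barcode-gated MEP2-GFP cells per well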
# LAP4 cherry2: second confirmation of modulators of TOR reporter LAP4-GFP in yeast; GFP response vs DMSO, % at 10 µM; S. cerevisiae LAP4-GFP strain, flow cytometry GFP, 3 h; actives 20% (n = 590); AID 2621; shares compounds with LAP4 TOR yeast;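 active = GFP signal as percent of the solvent control above about 150%, meaning raised reporter expression, limit read from the data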;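 note: ratio of well median GFP fluorescence to plate DMSO mean so 100% = DMSO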
# MEP2 cherry2: second confirmation of modulators of TOR reporter MEP2-GFP in yeast; GFP response vs DMSO, % at 10 µM; S. cerevisiae MEP2-GFP strain, flow cytometry GFP, 3 h; shares compounds with LAP4 TOR yeast; actives 10% (n = 590); AID 2622;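 active = GFP signal above 150% of the solvent control wells, that is a rise of more than half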;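 note: median channel GFP fluorescence of all gated yeast cells per well; ratio of median GFP to plate DMSO average so 100% = DMSO level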
# RPL19A-GFP pick2: reconfirmed modulator of RPL19A-GFP TOR reporter in yeast | shares compounds with LAP4 TOR yeast | S. cerevisiae RPL19A-GFP strain, flow cytometry GFP, 3 h; active compounds read low; 100% means same as DMSO wells | GFP response vs DMSO, % at 10 µM | actives 3% (n = 590);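 active = under 65% GFP response relative to DMSO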;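 note: median GFP channel fluorescence per well over the all cells gate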
# CIT2-GFP pick2: reconfirmed modulator of CIT2-GFP TOR reporter in yeast | AID 2624 | GFP response vs DMSO, % at 10 µM | S. cerevisiae CIT2-GFP strain, flow cytometry GFP, 3 h; DMSO control wells read 100% | actives 8% (n = 590) | shares compounds with LAP4 TOR yeast;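 active = GFP response vs DMSO above about 150%, limit read from the data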;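 note: median green fluorescence per well over all gated yeast cells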
# AGP1 GFP CP2: reconfirmed modulator of AGP1-GFP TOR reporter in yeast; shares compounds with LAP4 TOR yeast; S. cerevisiae AGP1-GFP strain, flow cytometry GFP, 3 h; percent response vs DMSO, % at 10 µM; 590 tested, under 10 active;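 active = over 150 percent of DMSO response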;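 note: median GFP channel fluorescence over all cells without mother daughter split; sample median GFP divided by mean DMSO control so 100% equals DMSO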
# s288c autofluor: compound is autofluorescent in yeast s288c cells | fluorescence change (kMESF span) at 33 µM | shares compounds with LAP4 TOR yeast | 610 tested, under 10 active | S. cerevisiae s288c, 520 nm autofluorescence, flow cytometry, 3 h; active compounds read high; zero means same as solvent-only cells;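 active = fluorescence span over the dose series, or activity score, above about 33, limit read from the data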
# s288c autofl DR: TOR screen hit shows autofluorescence in yeast s288c. shares compounds with LAP4 TOR yeast. S. cerevisiae s288c parental, compound autofluorescence, flow cytometry, 3 h. fluorescence change (span) at 33 µM. 110 tested, under 10 active. AID 488829;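 active = fluorescence change span, or the activity score built from it, above 25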
# TORC1 bypass: stops wildtype yeast growth while TORC1 bypass cells still grow; shares compounds with LAP4 TOR yeast; S. cerevisiae BY4741 spot growth rating, 48-72 h; active compounds read low; growth rating (0-3) at 30 µM; 120 tested, under 10 active;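 active = growth rating at most 1 for wild type yeast while the TORC1 bypass strain still grows fully, rated 3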
# * hit, by the source's call; . = no result given. Most compounds without a hit are left out; they make up all but 0.93% or so of the library.
SMILES,CIT2 TOR yeast,RPL19A-GFP yeast,LAP4 TOR yeast,AGP1-GFP MLPCN,MEP2-GFP yeast,LAP4 cherry2,MEP2 cherry2,RPL19A-GFP pick2,CIT2-GFP pick2,AGP1 GFP CP2,s288c autofluor,others
Cc1nn(C(=O)CCCn2cc([N+](=O)[O-])cn2)c(C)c1Cl,97.1,98.8,105.1,101.3,101.5,.,.,.,.,.,.,
Cc1cc(C(=O)Nc2ccc3c(c2)OCCO3)ccc1[N+](=O)[O-],101.9,103.4,90.1,98.1,105.6,.,.,.,.,.,.,
Cc1ccnc2c1ccc1c(C)ccnc12,85.2,93.8,166.1*,89.6,101.3,99.2,110.0,96.8,96.0,96.9,.,
Cc1nc(N2CCN(S(=O)(=O)c3ccc(F)cc3)CC2)c2c(-c3cccs3)csc2n1,99.1,99.5,105.7,100.4,106.9,.,.,.,.,.,.,
CC(NC(=O)c1ccco1)C(=O)N1CCCCC1 (stereo not given),150.1*,100.1,91.3,113.0,109.5,100.0,103.2,100.7,99.5,98.2,.,
CCCCCCCCCCCCCCCC[n+]1cccc2ccccc21,26.2,11.5*,39.9,6.8,53.9,154.3*,138.0,81.3,100.1,95.0,0.91,
Cc1noc(C)c1C(=O)Nc1ccc(N(C)C)cc1,162.1*,93.6,85.2,102.5,98.6,100.0,99.8,100.2,101.8,102.7,.,
Cc1nc(Nc2ccc(F)cc2)nc(Nc2ccc(F)cc2)c1[N+](=O)[O-],100.0,99.1,101.4,103.0,98.8,.,.,.,.,.,.,
CC(C)CC(=O)NC(=S)Nc1nc(-c2ccccc2)cs1,78.6,62.2,96.8,24.7,137.6,98.2,96.1,99.5,105.7,97.9,0,
CC1C(=O)Nc2ccccc2N1C(=O)c1ccc(Cl)c(Cl)c1 (stereo not given),102.7,109.7,94.0,106.2,109.3,.,.,.,.,.,.,
O=C(Nc1ccc(NC(=O)c2cc3ccccc3o2)cc1)c1ccco1,100.5,105.6,92.7,97.7,105.0,.,.,.,.,.,0.3,
O=C(O)c1ccc(-c2ccc(Cl)cc2Cl)o1,76.3,80.5,97.9,68.8,93.2,.,.,.,.,.,.,
COc1ccccc1C(=O)Nc1ccc(Br)cc1C,83.4,81.5,187.8*,106.6,102.0,103.8,104.8,98.3,96.1,95.8,.,
O=c1[nH]c(CSc2ccccn2)nc2c1oc1ccccc12,85.6,85.0,95.2,.,92.8,.,.,.,.,.,.,
O=C(OCC(=O)N1CCN(C(=O)c2ccco2)CC1)c1cn(-c2ccccc2)nc1-c1ccccc1,92.4,90.2,100.4,103.5,101.6,.,.,.,.,.,.,
CCSc1ccc(-c2nn(-c3ccccc3)cc2/C=C(/C#N)C(=O)NCCCOC)cc1,186.1*,105.4,185.8*,82.8,524.9*,96.2,96.1,100.8,114.0,97.4,.,
C[C@H](NC(=O)c1[nH]cnc1C(=O)Nc1ccc(Cl)cc1)C(=O)OC(C)(C)C,89.4,97.1,158.0*,85.5,90.5,109.2,108.3,93.3,96.0,95.4,.,
Cc1cc(C2CCCCC2)n(O)c(=O)c1,60.8,99.9,191.8*,84.4,91.3,187.4*,120.5,104.2,73.7,113.3,0,
CCc1nc2ccccc2c(=O)n1NC(=O)c1c(O)c2ccccc2n(CC)c1=O,102.6,53.5,86.8,39.5,123.9,125.2,223.6*,42.2*,168.3*,43.8,1.4,
COc1cccc(C2(O)CC(C(F)(F)F)=NN2C(=O)c2ccccn2)c1 (stereo not given),103.3,96.4,104.3,97.1,134.7,.,.,.,.,.,.,
COC(=O)c1cc2c(=O)c3ccccc3oc2nc1C,93.5,94.5,91.4,87.0,100.0,.,.,.,.,.,.,
NC(=O)C1CCN(C(=O)c2cc(Cl)c3c(c2)OCCO3)CC1,71.2,83.4,182.8*,99.4,95.1,99.0,98.2,100.7,106.3,100.3,.,
Nc1nc(Nc2ccccc2F)nc(Nc2cccc(F)c2)c1[N+](=O)[O-],.,.,.,.,.,.,.,.,.,.,.,s288c autofl DR=0.21;TORC1 bypass=3
O=C(O)Cn1c(=O)c2c(c3ccccc31)CCC2,113.2,94.8,99.9,94.5,881.3*,98.2,101.3,101.0,107.1,98.8,.,
O=C(NCC1CCCO1)C1CCN(S(=O)(=O)N2CCCC2)CC1 (stereo not given),100.6,99.7,104.9,106.7,98.5,.,.,.,.,.,.,
SMILES,CIT2 TOR yeast,RPL19A-GFP yeast,LAP4 TOR yeast,AGP1-GFP MLPCN,MEP2-GFP yeast,LAP4 cherry2,MEP2 cherry2,RPL19A-GFP pick2,CIT2-GFP pick2,AGP1 GFP CP2,s288c autofluor,others
CCC(C)Nc1nc(N)c([N+](=O)[O-])c(Nc2cccc(F)c2)n1 (stereo not given),.,.,.,.,.,.,.,.,.,.,.,s288c autofl DR=0.06;TORC1 bypass=3
O=C(OCn1ncc(Br)c(Br)c1=O)c1c(F)cccc1F,80.6,86.6,227.3*,93.4,85.4,.,.,.,.,.,0.31,s288c autofl DR=0.15;TORC1 bypass=3
O=C(Nc1ccc(Nc2ccccc2)cc1)C(Cl)Cl,73.8,97.6,108.9,86.8,86.9,.,.,.,.,.,.,
COc1ccccc1NC(=O)CC(=O)c1ccccc1,99.9,103.7,103.2,92.1,115.8,101.2,101.3,97.0,105.7,90.6,.,
COc1ccc(/C=C/C(=O)C2C(=O)C=C(C)OC2=O)cc1O (stereo not given),90.5,99.4,184.7*,96.2,92.0,.,.,.,.,.,-0.2,
O=C(CN1CCN(CC(=O)Nc2cccc(F)c2)CC1)NCC1(N2CCOCC2)CCCCC1,102.0,99.6,100.8,108.8,100.1,.,.,.,.,.,.,
Cc1[nH]c(-c2ccccn2)nc(=S)c1Cl,86.1,94.2,266.9*,85.1,92.6,.,.,.,.,.,0.4,
CC(c1ccon1)N(C)Cc1cn(C)nc1-c1cccc(Cl)c1 (stereo not given),102.8,100.7,90.4,101.2,101.5,.,.,.,.,.,.,
